About 79,000 compounds went through this panel and 15% of them were active in at least one assay; those are over-represented in the sample as a whole. Active and inactive are the calls of the source. Cut-off read from the data, not from the text of the source: active = growth inhibition above about 70%; inactive = the rest.
Experiments:
[1] = NCI Yeast Anticancer Drug Screen. Data for the rad52 strain (AID 147);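 note: 0% = growth of vehicle-treated control cultures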; settings: S. cerevisiae rad52 mutant growth inhibition, active compounds read high
In short: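 Read-out: growth inhibition versus vehicle-treated controls. Cells were a DNA repair-deficient yeast strain treated with compounds.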

[2] = NCI Yeast Anticancer Drug Screen. Data for the wt1 strain (AID 149);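 note: 0% = growth of vehicle-treated wt1 cultures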; settings: S. cerevisiae wt1 strain (SPY 50644) growth inhibition, active compounds read high
In short: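 Growth inhibition read against vehicle controls after compound exposure of the wt1 yeast strain.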

[3] = NCI Yeast Anticancer Drug Screen. Data for the rad50EPP+ strain (AID 151);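 note: 0% = growth of vehicle-treated control cultures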; settings: S. cerevisiae rad50 mutant strain, active compounds read high
In short: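 Growth inhibition read against vehicle controls in rad50EPP+ yeast, a strain altered in DNA damage repair, after compound exposure.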

[4] = NCI Yeast Anticancer Drug Screen. Data for the mgt1 strain (AID 153); settings: S. cerevisiae mgt1 mutant growth inhibition, active compounds read high
In short: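 mgt1 yeast grown with test compound; read-out is growth inhibition versus vehicle-treated cultures.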

[5] = NCI Yeast Anticancer Drug Screen. Data for the rad50 strain (AID 155);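 note: 0% = growth of vehicle-only cultures of the same strain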; settings: S. cerevisiae rad50 strain growth inhibition, active compounds read high
In short: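 Readout: growth inhibition relative to vehicle-treated cultures. Compound exposure was carried out in a genetically defined yeast strain deficient in DNA damage repair.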

[6] = NCI Yeast Anticancer Drug Screen. Data for the mec2-1 strain (AID 157); settings: S. cerevisiae mec2-1 strain, active compounds read high
In short: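 Yeast mec2-1 mutant treated with compound. Readout: growth inhibition vs vehicle controls.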

[7] = NCI Yeast Anticancer Drug Screen. Data for the sgs1 mgt1 strain (AID 161);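 note: 0% = growth of cultures given vehicle only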; settings: S. cerevisiae sgs1 mgt1 strain, active compounds read high
In short: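 Mutant yeast exposed to compound; growth scored against vehicle-only wells.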

[8] = NCI Yeast Anticancer Drug Screen. Data for the CLN2oe strain (AID 163);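 note: 0% = growth of vehicle-only control cultures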; settings: S. cerevisiae CLN2oe strain, active compounds read high
In short: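 Read-out: yeast growth inhibition, expressed relative to vehicle-only controls. The strain bears an engineered cell-cycle alteration.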

[9] = NCI Yeast Anticancer Drug Screen. Data for the cln2 rad14 strain (AID 165);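 note: 0% = growth equal to vehicle treated cultures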; settings: S. cerevisiae cln2 rad14 strain, active compounds read high
In short: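 cln2 rad14 yeast strain; compound exposure; growth inhibition read vs vehicle controls.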

[10] = NCI Yeast Anticancer Drug Screen. Data for the bub3 strain (AID 167); settings: S. cerevisiae bub3 mutant strain, active compounds read high
In short: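 Readout: yeast growth inhibition, expressed relative to vehicle-only wells. The test organism is a mutant strain from a panel with lesions in DNA repair or checkpoint genes.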

[11] = NCI Yeast Anticancer Drug Screen. Data for the wt2 strain (AID 169);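 note: 0% = growth of vehicle-treated yeast cultures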; settings: S. cerevisiae wt2 strain growth inhibition, active compounds read high
In short: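 Read-out: growth inhibition versus vehicle-treated control cultures after compound exposure of the yeast strain.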

[12] = NCI Yeast Anticancer Drug Screen. Data for the mlh1 strain (AID 171);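 note: 0% = growth of vehicle-treated control cultures of the same strain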; settings: S. cerevisiae mlh1 strain growth inhibition, active compounds read high
In short: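 Read-out: growth inhibition versus vehicle controls. Strain: engineered yeast with a defined DNA repair or cell cycle defect, compound-treated.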

[13] = NCI Yeast Anticancer Drug Screen. Data for the sgs1 strain (AID 173);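 note: 0% = growth of vehicle-only control cultures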; settings: S. cerevisiae sgs1 mutant, active compounds read high
In short: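 Read-out: yeast growth inhibition relative to vehicle controls, following compound exposure of a strain with a defined DNA repair/cell cycle alteration.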

[14] = NCI Yeast Anticancer Drug Screen. Data for the mlh1 rad18 strain (AID 175); settings: S. cerevisiae mlh1 rad18 strain growth inhibition, active compounds read high
In short: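 Yeast w/ defined DNA-repair lesions; compound exposure; growth vs vehicle controls → % inhibition.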

[15] = NCI Yeast Anticancer Drug Screen. Data for the rad18 strain (AID 177); settings: S. cerevisiae rad18 mutant growth inhibition, active compounds read high
In short: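 Readout: growth inhibition vs vehicle controls. Cells: genetically altered yeast strain, DNA repair defect.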

[16] = at 5.0 µM (retest, dose inferred, filed as 0.5)
[17] = at 50.0 µM (retest, dose inferred, filed as 5.0)

Measured: growth inhibition

Clc1ccc(SC(/C=C/NNC2=NC(c3ccccc3)C(c3ccccc3)=NN2)c2ccccc2)cc1 (stereo not drawn)
inactive: [1]; at 1.2 µM 0% | [1]; at 3.7 µM 6% | [1]; at 11.0 µM 11% | [1]; at 33.0 µM 19% | [2]; at 1.2 µM 0% | [2]; at 3.7 µM -1% | [2]; at 11.0 µM -2% | [2]; at 33.0 µM -1% | [2]; at 100.0 µM 51% | [3]; at 1.2 µM 2% | [3]; at 3.7 µM 12% | [3]; at 11.0 µM 7% | [3]; at 33.0 µM 6% | [3]; at 100.0 µM 0% | [4]; at 1.2 µM -5% | [4]; at 3.7 µM 8% | [4]; at 11.0 µM -11% | [4]; at 33.0 µM 8% | [5]; at 1.2 µM 4% | [5]; at 3.7 µM 14% | [5]; [16] 48% | [5]; at 11.0 µM 14% | [5]; at 33.0 µM 47% | [5]; [17] 48% | [6]; at 1.2 µM -1% | [6]; at 3.7 µM 2% | [6]; [16] 0% | [6]; at 11.0 µM 2% | [6]; at 33.0 µM 8% | [6]; [17] 0% | [6]; at 50.0 µM 18.6% | [7]; [16] 31% | [7]; [17] 31% | [7]; at 50.0 µM 49.8% | [8]; at 1.2 µM -9% | [8]; at 3.7 µM 0% | [8]; at 11.0 µM -4% | [8]; at 33.0 µM 1% | [9]; [16] 7% | [9]; [17] 7% | [10]; at 1.2 µM -1% | [10]; at 3.7 µM -1% | [10]; [16] 5% | [10]; at 11.0 µM 0% | [10]; at 33.0 µM 37% | [10]; [17] 5% | [10]; at 50.0 µM 60.9% | [11]; at 1.2 µM 0% | [11]; at 3.7 µM 2% | [11]; at 11.0 µM 2% | [11]; at 33.0 µM 29% | [12]; at 1.2 µM -3% | [12]; at 3.7 µM 5% | [12]; at 11.0 µM -4% | [12]; at 33.0 µM 31% | [13]; at 1.2 µM 1% | [13]; at 3.7 µM 3% | [13]; at 11.0 µM 4% | [13]; at 33.0 µM 33% | [14]; [16] 0% | [14]; [17] 0% | [14]; at 50.0 µM 58.4% | [15]; at 1.2 µM 2% | [15]; at 3.7 µM 9% | [15]; at 11.0 µM 23% | [15]; at 33.0 µM 41%
active: [1]; at 100.0 µM 83% | [4]; at 100.0 µM 85% | [5]; at 50.0 µM 71.3% | [5]; at 100.0 µM 82% | [6]; at 100.0 µM 85% | [8]; at 100.0 µM 80% | [9]; at 50.0 µM 70% | [10]; at 100.0 µM 84% | [11]; at 100.0 µM 86% | [12]; at 100.0 µM 84% | [13]; at 100.0 µM 87% | [15]; at 100.0 µM 80%

From PubChem BioAssay (NCI)
